# Laboratory results: PubChem BioAssay (NCATS)
# Results filed as inconclusive are left out. Where a call stands in place of a potency, no number is given. Activity calls are given as the source filed them. The call rests on the fitted dose curve; in most records, active means well fitted curve in the direction sought with a large enough effect; inconclusive means small, poorly fitted or top-dose-only effect, or another doubt; inactive means no such curve, though single readings can be large; an effect the other way counts as inactive or inconclusive.
# Legend:
# [1] = qHTS to identify inhibitors of the type 1 interferon - major histocompatibility complex class I in skeletal muscle: primary screen against the NCATS LOPAC collection (AID 1347405);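 further: human myoblasts with HiBiT tag on endogenous HLA-B stimulated by IFN-beta; lytic HiBiT luminescence reporting HLA-B protein level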; further: potency means the concentration at half of the fitted maximal effect
# Summary of the method: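 HLA-B HiBiT myoblasts, IFN-b 4 ng/ml, dexamethasone-free medium; compounds 7-pt 1:4.3 titration, top 46 uM final; 24 h at 37 C; Nano-Glo HiBiT lytic reagent, 10 min RT, luminescence.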
# [2] = qHTS for inhibitors of adenylyl cyclases using a fission yeast platform: a pilot screen against the NCATS LOPAC library (AID 1347410)
# Summary of the method: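 Inhibition of GNAS-stimulated AC9 activity in S. pombe was inferred from derepression of a PKA-repressed fbp1-GFP reporter, measured as cytometric fluorescence after 18 h at 30C with compounds at up to 57 µM.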
# [3] = qHTS to identify inhibitors of the type 1 interferon - major histocompatibility complex class I in skeletal muscle: primary screen against the NCATS Mechanism Interrogation Plate v5.0 (MIPE) Libary (AID 1347411); further: nearly all actives have a fitted effect of over 65% in size; further: potency means the concentration at half of the fitted maximal effect
# Summary of the method: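 HLA-B HiBit myoblasts, dexamethasone-free medium + 4 ng/ml IFN-b, 24 h compound, 11-pt 1:3 from 46 uM final. Readout: Nano-Glo HiBiT lytic luminescence after 10 min lysis, RT.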
# [4] = molecular target: Calcium and integrin-binding protein 1 (Homo sapiens) (UniProt Q99828); experiment: Validation qHTS for Identification of Calcium Integrin Binding protein 1 (CIB1) Competitor (AID 1508618)
# Summary of the method: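 Displacement of FITC-alphaIIb peptide (100 nM) from CIB1-GST (1 uM) is monitored by polarization in quantitative HTS format; buffer carries 5 mM CaCl2 and 125 mM NaCl at pH 7.4, incubations are at room temperature.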
# [5] = molecular target: Calcium and integrin-binding protein 1 (Homo sapiens) (UniProt Q99828); experiment: Primary qHTS for Identification of Calcium Integrin Binding Protein 1 (CIB1) Competitor (AID 1508620);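 further: GST tagged CIB1 binding a fluorescein labelled alphaIIb integrin peptide tracer; top concentration of the series differs between compounds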
# Summary of the method: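 Fluorescence polarization competition: CIB1-GST (1 uM final) preincubated with compound 15 min at room temperature, then FITC-labeled alphaIIb peptide (100 nM final) added for another 15 min. Polarization read at Ex 480/Em 540.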
# [6] = qHTS to identify inhibitors of the type 1 interferon - major histocompatibility complex class I in skeletal muscle: primary screen against the NCATS Pharmaceutical Collection (AID 1347407);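 further: luminescence of HiBiT knocked into endogenous HLA-B as interferon-induced MHC class I level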
# Summary of the method: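 A qHTS format is used: 8-point, 1:5 compound series with 46 uM top final concentration, applied alongside 4 ng/ml IFN-beta to HLA-B*08:01-HiBiT knock-in myoblasts. Luminescence is measured after 24 h treatment.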
# [7] = molecular target: Protein phosphatase 1D (Homo sapiens) (UniProt O15297); experiment: RapidFire Mass Spectrometry qHTS Assay for Modulators of WT P53-Induced Phosphatase 1 (WIP1) (AID 1347424);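 further: amount of dephosphorylated VEPPL-S-QETFS peptide product formed by WIP1; series mostly up to about 63 µM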
# Summary of the method: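 Mass-spectrometric measurement of dephosphorylated peptide after a 5 min room-temperature reaction of 10 nM WIP1 with 2 uM phosphopeptide, following 1 h compound preincubation in 30 mM MgCl2 buffer.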
# [8] = molecular target: Protein phosphatase 1D (Homo sapiens) (UniProt O15297); experiment: Rhodamine-PBP qHTS Assay for Modulators of WT P53-Induced Phosphatase 1 (WIP1) (AID 1347425)
# Summary of the method: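 5 nM WIP1 + 10 uM Rh-PBP, 50 mM Tris pH 7.5, 30 mM MgCl2, 1 mM TCEP, 0.1 mM EGTA, BSA; cpds pinned, 1 hr RT; + 10 uM phosphopeptide; fluorescence 1-min reads x 11 min; delta = f1 - f0.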
# [9] = Primary qHTS for inhibitors of La Crosse Virus (LACV) - induced cell death in SH-SY5Y cells (AID 1508616);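 further: top concentration of the series differs between compounds; higher means more rescue of cells from virus-induced death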
# Summary of the method: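 Cytopathicity rescue screen: compounds pinned onto SH-SY5Y cells, which are then infected with LACV (MOI 0.01) and held 6 days at 37C. Percent activity is scaled between infected DMSO control and uninfected DMSO control.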
# [10] = molecular target: Calcium and integrin-binding protein 1 (Homo sapiens) (UniProt Q99828); experiment: Confirmatory qHTS for Identification of Calcium Integrin Binding Protein 1 (CIB1) Competitor (AID 1508617); further: nearly all actives have a fitted effect of over 65% in size; further: potency means the concentration at half of the fitted maximal effect
# Summary of the method: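 Confirmatory qHTS measures displacement of a FITC-alphaIIb peptide (100 nM) from CIB1-GST (1 uM) by fluorescence polarization. Calcium-containing HEPES buffer, pH 7.4; two 15 min room-temperature incubations.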
# [11] = Counterscreen qHTS for small molecule stabilizers of the endoplasmic reticulum resident proteome: GLuc-NoTag assay (AID 1508627); further: series mostly up to about 76 µM
# Summary of the method: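 Secreted GLuc lacking the SERCaMP modification is measured in SH-SY5Y cells exposed to compound for 19 h and then to thapsigargin (100 nM, 4 h) to deplete ER calcium; hits retested at 11 concentrations, up to 76.6 uM.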
# [12] = Validation qHTS assay for inhibitors of Activation Induced Cytidine Deaminase (AID): UDG Counterscreen signal (AID 1347427)
# Summary of the method: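 Fluorescence at 560 nm excitation, 665 nm emission reports UDG signal after 250 mM NaOH (2x) addition and 30 min. Enzymes (AID 1 uM, UDG 2 U/mL, at 4/3x) preincubated 10 min with compound, then 4 h with 4x 250 nM DJC20/DJC23 substrate at room temperature.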
# [13] = molecular target: Single-stranded DNA cytosine deaminase (Homo sapiens) (UniProt Q9GZX7); experiment: Validation qHTS assay for inhibitors of Activation Induced Cytidine Deaminase (AID): AID signal (AID 1347429)
# Summary of the method: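 AID+UDG coupled FRET deamination; cpds up to 114 uM final; DJC20/DJC23 substrate, 4 hr RT; NaOH stop, 30 min RT; read Ex 540/Em 590.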
# [14] = molecular target: Lysine-specific demethylase 5B (Homo sapiens) (UniProt Q9UGL1); experiment: Optimization screen for KDM5B Histone Demethylases FDH coupled qHTS against the LOPAC library (AID 1347166)
# Summary of the method: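 KDM5BDeltaAP (200nM final) in 50mM HEPES pH 7.5, 0.01% Tween-20 was preincubated with compound for 10 min at room temperature. A substrate mix of 12.5uM H3K4Me3, 25uM a-ketoglutarate, ascorbate, Fe2+, NAD+ and formaldehyde dehydrogenase was then added. NADH fluorescence (340/450 nm) was read initially and after 30 min.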
# [15] = Vero cells viability qHTS for Zika virus inhibitors (AID 1347167)
# Summary of the method: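 To flag cytotoxic protease inhibitors, viability is measured by ATP-dependent luminescence (CellTiter Glo) after cells attached overnight receive compound for 24 to 48 hours in DMEM with 4% FBS.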
# Protein phosphatase 1D (Homo sapiens), sequence (O15297 whole entry, looked up): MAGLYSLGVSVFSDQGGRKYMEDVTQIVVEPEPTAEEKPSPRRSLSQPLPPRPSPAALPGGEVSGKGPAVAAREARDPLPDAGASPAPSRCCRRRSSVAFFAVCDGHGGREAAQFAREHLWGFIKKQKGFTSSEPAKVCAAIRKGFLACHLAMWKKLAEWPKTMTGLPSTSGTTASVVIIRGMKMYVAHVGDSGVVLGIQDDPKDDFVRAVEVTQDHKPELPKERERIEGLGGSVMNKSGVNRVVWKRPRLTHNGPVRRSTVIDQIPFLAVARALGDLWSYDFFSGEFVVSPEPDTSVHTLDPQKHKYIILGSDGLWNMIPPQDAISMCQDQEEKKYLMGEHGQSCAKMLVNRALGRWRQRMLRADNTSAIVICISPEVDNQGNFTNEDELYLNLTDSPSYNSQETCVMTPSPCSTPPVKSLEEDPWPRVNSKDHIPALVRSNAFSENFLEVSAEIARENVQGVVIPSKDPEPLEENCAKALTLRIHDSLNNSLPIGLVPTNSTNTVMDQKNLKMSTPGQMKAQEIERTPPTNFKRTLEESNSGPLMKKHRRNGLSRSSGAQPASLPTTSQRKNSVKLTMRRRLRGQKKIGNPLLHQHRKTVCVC
# Single-stranded DNA cytosine deaminase (Homo sapiens), sequence (Q9GZX7 whole entry, looked up): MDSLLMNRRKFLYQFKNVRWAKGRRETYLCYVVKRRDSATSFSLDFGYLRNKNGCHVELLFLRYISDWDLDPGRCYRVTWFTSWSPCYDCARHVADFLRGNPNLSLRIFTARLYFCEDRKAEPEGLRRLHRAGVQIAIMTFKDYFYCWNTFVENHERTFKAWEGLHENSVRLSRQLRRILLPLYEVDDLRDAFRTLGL
# Calcium and integrin-binding protein 1 (Homo sapiens), sequence (Q99828 whole entry, looked up): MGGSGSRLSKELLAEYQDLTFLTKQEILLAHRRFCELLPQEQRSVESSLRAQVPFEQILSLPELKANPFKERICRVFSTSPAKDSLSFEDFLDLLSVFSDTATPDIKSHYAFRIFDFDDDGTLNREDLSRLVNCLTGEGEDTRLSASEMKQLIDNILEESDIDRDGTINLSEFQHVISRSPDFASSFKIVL
# Lysine-specific demethylase 5B (Homo sapiens), sequence (Q9UGL1 whole entry, looked up): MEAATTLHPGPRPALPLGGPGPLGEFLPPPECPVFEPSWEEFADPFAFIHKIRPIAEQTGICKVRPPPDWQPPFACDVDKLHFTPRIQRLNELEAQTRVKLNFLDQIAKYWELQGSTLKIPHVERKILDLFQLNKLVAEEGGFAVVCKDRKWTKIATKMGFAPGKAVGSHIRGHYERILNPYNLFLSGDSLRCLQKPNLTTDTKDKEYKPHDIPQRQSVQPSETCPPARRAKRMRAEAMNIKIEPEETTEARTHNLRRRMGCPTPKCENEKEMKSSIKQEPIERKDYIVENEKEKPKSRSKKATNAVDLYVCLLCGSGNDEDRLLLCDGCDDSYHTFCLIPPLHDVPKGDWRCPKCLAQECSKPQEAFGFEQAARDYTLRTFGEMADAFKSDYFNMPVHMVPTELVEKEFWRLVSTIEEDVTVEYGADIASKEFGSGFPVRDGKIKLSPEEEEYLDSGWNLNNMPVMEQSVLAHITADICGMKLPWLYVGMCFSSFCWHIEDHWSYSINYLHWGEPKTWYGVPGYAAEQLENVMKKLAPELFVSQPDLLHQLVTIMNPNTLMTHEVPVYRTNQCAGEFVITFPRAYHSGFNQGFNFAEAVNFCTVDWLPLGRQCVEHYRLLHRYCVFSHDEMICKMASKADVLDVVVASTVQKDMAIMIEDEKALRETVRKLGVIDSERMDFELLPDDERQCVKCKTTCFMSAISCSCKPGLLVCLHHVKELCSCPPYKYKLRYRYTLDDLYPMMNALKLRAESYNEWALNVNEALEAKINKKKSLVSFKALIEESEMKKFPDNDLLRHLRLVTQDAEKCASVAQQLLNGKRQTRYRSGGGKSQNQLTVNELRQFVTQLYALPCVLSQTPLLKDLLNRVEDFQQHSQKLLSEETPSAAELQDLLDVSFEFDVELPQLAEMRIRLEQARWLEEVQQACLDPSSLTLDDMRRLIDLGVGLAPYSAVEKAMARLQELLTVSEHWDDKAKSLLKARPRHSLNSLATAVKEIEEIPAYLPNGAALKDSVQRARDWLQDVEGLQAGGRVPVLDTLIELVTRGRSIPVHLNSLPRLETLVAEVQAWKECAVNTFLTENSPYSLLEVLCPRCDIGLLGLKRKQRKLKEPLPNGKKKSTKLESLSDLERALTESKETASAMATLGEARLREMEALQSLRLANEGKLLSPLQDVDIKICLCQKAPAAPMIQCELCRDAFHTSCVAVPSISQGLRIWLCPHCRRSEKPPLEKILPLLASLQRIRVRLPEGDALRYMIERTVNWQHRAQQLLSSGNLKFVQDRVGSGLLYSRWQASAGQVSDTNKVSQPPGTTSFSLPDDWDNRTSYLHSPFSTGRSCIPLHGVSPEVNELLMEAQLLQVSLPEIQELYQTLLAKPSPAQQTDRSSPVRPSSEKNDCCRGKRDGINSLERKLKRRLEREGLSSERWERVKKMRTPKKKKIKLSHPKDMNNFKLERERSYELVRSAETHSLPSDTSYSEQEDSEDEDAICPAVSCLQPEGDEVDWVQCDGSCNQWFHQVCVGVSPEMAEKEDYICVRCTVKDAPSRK
smiles,measurement,setting,value
CS(=O)(=O)c1cccc(CNc2nc(Nc3ccc4c(c3)CCC(=O)N4)ncc2C(F)(F)F)c1,Potency,[1],5.62 µM (active)
same,outcome,[2],inactive
same,Potency,[3],10.4 µM (active)
same,Potency,[4],inactive
same,outcome,[5],inactive
CCC(C)(C)C(=O)O[C@H]1C[C@@H](C)C=C2C=C[C@H](C)[C@H](CC[C@@H]3C[C@@H](O)CC(=O)O3)[C@H]21,outcome,[6],inactive
same,Potency,[3],inactive
same,Potency,[7],inactive
same,outcome,[8],inactive
COc1ccc2nc(S(=O)Cc3ncc(C)c(OC)c3C)[nH]c2c1 (stereo not given),outcome,[6],inactive
same,Potency,[3],inactive
same,Potency,[7],inactive
same,outcome,[8],inactive
same,outcome,[9],inactive
same,Potency,[10],39.8 µM (active)
same,outcome,[5],inactive
same,Potency,[11],inactive
CNC(=O)c1ccccc1Sc1ccc2c(/C=C/c3ccccn3)n[nH]c2c1,outcome,[6],inactive
same,Potency,[7],inactive
same,outcome,[8],inactive
same,outcome,[5],inactive
NC(N)=NC(=O)c1nc(Cl)c(N)nc1N,Potency,[1],inactive
same,outcome,[6],inactive
same,outcome,[2],inactive
same,Potency,[3],inactive
same,Potency,[7],inactive
same,outcome,[8],inactive
same,outcome,[12],inactive
same,Potency,[13],inactive
same,outcome,[9],inactive
same,Potency,[4],inactive
same,outcome,[5],inactive
Nc1ccc(S(=O)(=O)Nc2ccnn2-c2ccccc2)cc1,outcome,[14],inactive
same,Potency,[1],inactive
same,outcome,[6],inactive
same,outcome,[2],inactive
same,Potency,[7],inactive
same,outcome,[8],inactive
same,outcome,[12],inactive
same,Potency,[13],inactive
same,outcome,[9],inactive
same,Potency,[4],inactive
same,outcome,[5],inactive
CC(C)NCC(O)COc1ccc(COCCOC(C)C)cc1 (stereo not given),outcome,[14],inactive
same,Potency,[1],inactive
same,outcome,[6],inactive
same,outcome,[2],inactive
same,Potency,[7],inactive
same,outcome,[8],inactive
same,outcome,[12],inactive
same,Potency,[13],inactive
same,outcome,[9],inactive
same,Potency,[4],inactive
same,outcome,[5],inactive
Cc1ccc(-n2nc(C(C)(C)C)cc2NC(=O)Nc2ccc(OCCN3CCOCC3)c3ccccc23)cc1,outcome,[6],inactive
same,Potency,[3],inactive
same,outcome,[8],inactive
same,outcome,[9],inactive
same,outcome,[5],inactive
O=C(C1CC1)N1CC[C@@H](Cn2c(-c3ccc(-c4ccc5occc5c4)cc3)nc3cnccc32)C1,outcome,[15],inactive
same,Potency,[3],inactive
same,outcome,[5],inactive
Clc1ccc(Nc2nnc(Cc3ccncc3)c3ccccc23)cc1,Potency,[3],inactive
same,Potency,[7],inactive
same,outcome,[8],inactive
same,outcome,[9],inactive
same,outcome,[5],inactive
Cn1cnc2c(F)c(Nc3ccc(Br)cc3Cl)c(C(=O)NOCCO)cc21,Potency,[3],inactive
same,Potency,[7],inactive
same,outcome,[8],inactive
same,outcome,[9],inactive
same,outcome,[5],inactive
COc1ccc(-c2c(-c3ccc(O)cc3O)n[nH]c2C)cc1,Potency,[3],inactive
same,outcome,[5],inactive
NC(=O)c1ccc(I)c([N+](=O)[O-])c1,Potency,[3],inactive
same,outcome,[5],inactive
O=C1CCCC2=C1C(c1[nH]ncc1Cl)N=C(Nc1nc3ccccc3o1)N2 (stereo not given),Potency,[3],inactive
same,Potency,[10],inactive
same,outcome,[5],inactive
O=c1[nH]c(-c2ccc(C(F)(F)F)cc2)nc2c1CSCC2,Potency,[3],inactive
same,outcome,[5],inactive
OCCn1cc(-c2cnc3nnn(Cc4ccc5ncccc5c4)c3n2)cn1,Potency,[3],inactive
same,outcome,[5],inactive
Cc1cnc(Nc2ccc(OCCN3CCCC3)cc2)nc1Nc1cccc(S(=O)(=O)NC(C)(C)C)c1,Potency,[3],5.23 µM (active)
same,outcome,[5],inactive
CN[C@@H](C)C(=O)N[C@H]1CCCC[C@H]2CC[C@@H](C(=O)N[C@@H](c3ccccc3)c3cn(CCCCc4ccc(CCCCn5cc([C@@H](NC(=O)[C@@H]6CC[C@@H]7CCCC[C@H](NC(=O)[C@H](C)NC)C(=O)N76)c6ccccc6)nn5)cc4)nn3)N2C1=O,Potency,[3],3.3 µM (active)
same,outcome,[5],inactive
Cc1cccc(-c2nn(C(=S)Nc3ccccc3)cc2-c2ccnc3ccccc23)n1,Potency,[3],inactive
same,outcome,[5],inactive
CCC(=O)N[C@H]1CC[C@H](C(=O)N(C)c2ccc(-c3nc4ccccc4o3)cc2)C1,Potency,[3],inactive
same,outcome,[5],inactive
S=C(NCc1ccc2c(c1)OCO2)N1CCN(c2ncnc3c2oc2ccccc23)CC1,Potency,[3],inactive
same,outcome,[5],inactive
CN(C)c1ccc(C2Nc3ccc4ccccc4c3C3=C2C(=O)CC(C)(C)C3)cc1Br (stereo not given),Potency,[3],inactive
same,outcome,[5],inactive
Nc1ncnc2nc(-c3ccc(N4CCOCC4)nc3)cc(-c3cccc(Br)c3)c12,Potency,[3],inactive
same,outcome,[12],inactive
same,Potency,[13],inactive
same,outcome,[9],inactive
same,outcome,[5],inactive
CC(c1cc2ccccc2s1)N(O)C(N)=O (stereo not given),Potency,[3],inactive
same,outcome,[8],inactive
same,outcome,[9],inactive
same,outcome,[5],inactive
CCCn1c(=O)c2[nH]c(C34CC5CC3C[C@@H](C5)C4)nc2n(CCC)c1=O,Potency,[3],inactive
same,outcome,[5],inactive
CC(C)(N)C(=O)N[C@H](COCc1ccccc1)C(=O)N1CCC2(CC1)CN(S(C)(=O)=O)c1ccccc12,Potency,[3],inactive
same,outcome,[5],inactive
N#CC[C@H](C1CCCC1)n1cc(-c2ncnc3[nH]ccc23)cn1,Potency,[3],inactive
same,outcome,[5],inactive
CC[C@@H](C)[C@H](NC(=O)[C@H](CC1CCCCC1)NC(=O)c1ccno1)C(=O)N1CCC2(CCc3ccccc32)CC1,Potency,[3],inactive
same,outcome,[5],inactive
Cc1cc2c(F)c(Oc3ncnn4cc(OC[C@@H](C)O)c(C)c34)ccc2[nH]1,Potency,[3],inactive
same,outcome,[5],inactive
Cc1ccnc(NS(=O)(=O)c2ccc(NC(=O)Nc3ccc(S(=O)(=O)Nc4nccc(C)n4)cc3)cc2)n1,Potency,[3],inactive
same,outcome,[5],inactive
CN(C(=O)c1ccc(F)cc1C(F)(F)F)C1CCN(c2nnc(-c3ccnn3C)c3ccccc23)CC1,Potency,[3],inactive
same,outcome,[5],inactive
CNC(=O)c1ccc(C)c(-n2c(C)cc(OCc3ccc(F)cc3F)c(Br)c2=O)c1,Potency,[3],inactive
same,outcome,[5],inactive
CC(C)(C)OC(=O)CN(Cc1ccc(Cl)cc1)Cc1ccc([N+](=O)[O-])s1,Potency,[3],inactive
same,outcome,[5],inactive
Nc1cccc(S(=O)(=O)N2CCCN(S(=O)(=O)c3ccc4c(c3)OCCO4)CC2)c1,Potency,[3],inactive
same,outcome,[5],inactive
CN(C)c1ccc(Nc2nc(N)n(C(=O)c3c(F)cccc3F)n2)cc1,Potency,[3],16.5 µM (active)
same,outcome,[5],inactive
CC1(C)CNc2cc(NC(=O)c3cccnc3NCc3ccncc3)ccc21,Potency,[3],inactive
same,outcome,[5],inactive
CCN(CC)CCCC(C)Nc1nc(C)cc(Nc2ccc3nc(C)cc(N)c3c2)n1 (stereo not given),Potency,[3],inactive
same,outcome,[5],inactive
CCCCCCCc1ccc(CCc2cccc(O)c2C(=O)O)cc1,Potency,[3],inactive
c1ccc(-c2nn3c(c2-c2ccnc4cc(OCCN5CCOCC5)ccc24)CCC3)nc1,Potency,[3],inactive
same,outcome,[5],inactive
OC[C@H](Cc1ccccc1)Nc1nc(Oc2ccc3c(c2)CCC3)nc2c1ncn2Cc1ccc(-c2ccccc2)cc1,Potency,[3],inactive
same,outcome,[5],inactive
COc1ccc(CCN2CCN(CCCc3ccccc3)CC2)cc1OC,Potency,[3],inactive
same,outcome,[5],inactive
CC(C)OC(=O)C1=CN(C(=O)c2ccc(F)c(F)c2)CC(C)(C)c2c1[nH]c1ccccc21,Potency,[3],inactive
same,outcome,[5],inactive
Cc1c(CCOc2ccc(C(=O)O)cc2)c2cc(Cl)ccc2n1C(c1ccccc1)c1ccccc1,Potency,[3],inactive
same,outcome,[5],inactive
NC(=O)C1CCCc2c1[nH]c1ccc(Cl)cc21 (stereo not given),Potency,[3],inactive
same,outcome,[5],inactive
Cc1cc([C@@H](C)Nc2ccccc2C(=O)O)c2nc(N3CCOCC3)cc(=O)n2c1,Potency,[3],inactive
same,outcome,[5],inactive
